LANA DNA inh – inhibitors of KSHV LANA C-terminal domain DNA binding. MBP-C-LANA/FAM-LBS DNA binding, fluorescence polarization. inhibition, % at 9 µM. 0.078% of 340,000 active. AID 504423;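 active means highest replicate inhibition at or above 60% at 9 µM, even if other replicates fall short; inactive means all replicates below 60% inhibition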;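 further: 0% = neutral control wells and 100% = 4 µM acridine orange control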
RTF Ca sens act – increases calcium sensitivity of human cardiac regulated thin filaments; IANBD-labeled TnC RTF fluorescence at EC20 calcium; 0% EC20 calcium, 100% full calcium; P19429+P45379; activation, % at 7.2 µM; 0.24% of 340,000 active;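 active means activation above the mean over all tested compounds plus 3 SD, cut at about 30% in these data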;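 further: rise in fluorescence read as greater calcium sensitivity of cardiac thin filaments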
eLon inh – E. coli protease La inhibition | AID 602123 | purified E. coli Lon protease, fluorescence polarization | P0A9M0 | inhibition, % at 7.94 µM | 0.42% of 360,000 active; in the data active means inhibition above about 13%, passing the limit was not always enough;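 further: 0% = enzyme with probe and DMSO and 100% = no enzyme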
EBV gp42 inh – blocks Epstein-Barr virus glycoprotein 42 binding. Q1HVG2. Fluorescence polarization binding assay, mP read-out. inhibition, % (tested at 21.74 µM). 0.42% of 220,000 active. AID 1085; in the data active means inhibition above about 50%
Keap1 Nrf2 FP – Keap1-Nrf2 (human) interaction inhibition. AID 504523. inhibition, % at 9.4 µM. Keap1 Kelch-Nrf2 peptide fluorescence polarization, 1536-well. 0.15% of 340,000 active; in the data active means inhibition above about 12%; inconclusive means no clear call, values can overlap the other calls; inactive means below about 7.3%;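 further: human Keap1 Kelch domain with fluorescein labeled Nrf2 9mer peptide probe; 0% = neutral control wells and 100% = peptide positive control; higher means more block of Keap1 binding to Nrf2 peptide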
Target sequence (Q14145 whole entry, looked up, the tested form may be a part): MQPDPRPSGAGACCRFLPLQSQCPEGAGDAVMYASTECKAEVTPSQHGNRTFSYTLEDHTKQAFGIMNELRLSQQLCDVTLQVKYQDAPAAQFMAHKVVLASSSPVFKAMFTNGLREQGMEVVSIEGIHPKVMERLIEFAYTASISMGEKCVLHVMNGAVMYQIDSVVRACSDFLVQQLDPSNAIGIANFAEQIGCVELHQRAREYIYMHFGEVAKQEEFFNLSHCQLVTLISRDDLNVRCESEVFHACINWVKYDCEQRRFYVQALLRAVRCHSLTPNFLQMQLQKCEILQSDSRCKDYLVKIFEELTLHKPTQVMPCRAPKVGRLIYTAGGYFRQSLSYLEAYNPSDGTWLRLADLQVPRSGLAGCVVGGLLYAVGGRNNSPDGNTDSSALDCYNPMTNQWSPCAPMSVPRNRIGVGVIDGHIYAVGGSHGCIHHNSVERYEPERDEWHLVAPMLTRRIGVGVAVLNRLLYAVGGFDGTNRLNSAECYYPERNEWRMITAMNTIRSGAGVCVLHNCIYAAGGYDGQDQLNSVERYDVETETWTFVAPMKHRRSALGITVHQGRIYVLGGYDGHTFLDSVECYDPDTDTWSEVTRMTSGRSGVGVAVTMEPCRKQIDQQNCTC
Cardiac RTF inh – cardiac RTF calcium desensitization; P19429+P45379; IANBD-labeled cardiac RTF, Ca2+ fluorescence; inhibition, % at 7.15 µM; 0.12% of 340,000 active;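 active means inhibition above the mean inhibition of all tested compounds plus 3 SD, cut at about 17% in these data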;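 further: assay run at fixed EC70 calcium of 1.6 mM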
E coli Lon conf – E. coli Lon inhibition confirmation. shares compounds with eLon inh. purified E. coli Lon, fluorescence polarization. inhibition, % at 7.94 µM. 31% of 1,400 active. AID 602230; in the data active means inhibition above about 16%;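 further: 0% = enzyme with probe and DMSO and 100% = no enzyme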
* hit, by the source's call; ? = inconclusive; · = no result given; + = active, no number. Most compounds without a hit are left out; they make up all but 0.98% or so of the library.

SMILES	LANA DNA inh	RTF Ca sens act	eLon inh	EBV gp42 inh	Keap1 Nrf2 FP	Cardiac RTF inh	E coli Lon conf
COc1cc(NS(=O)(=O)c2csc(C(N)=O)c2)cc(OC)c1	-0.6	-0.2	2.5	·	2.4	-0.3	·
CCOC(=O)C1=C(COC(=O)c2ccc3ccccc3c2O)NC(=O)NC1C (configuration not stated)	13.2	34.8*	49.2*	·	2.8	-34.2	8.7
COc1cccc(C(=O)NCc2ccc3c(c2)cc(C)n3C)c1	1.0	7.6	31.0*	-0.3	6.0	-4.3	15.6
O=C(c1ccccc1)[C@@H]1[C@@H]2C(=O)N(c3ccc(F)cc3)C(=O)[C@@H]2C2CCCN21 (some centres not stated)	14.2	15.9	23.4*	4.4	2.4	-22.9	29.5*
CCCCNC(=O)C1(C)CCCCN1C(=O)c1sccc1C (configuration not stated)	·	·	21.6*	·	·	·	-1.4
Cc1ccsc1C(=O)N1CCN(c2ncc(C(F)(F)F)cc2Cl)CC1	-0.7	1.6	22.8*	·	1.0	-0.2	-6.2
Cc1ccc(S(=O)(=O)Nc2cc3c(C(=O)Nc4ccccc4)c(C)oc3c3ccccc23)cc1	0.4	3.2	25.2*	45.3	-1.7	4.5	40.2*
CN(C(=O)CN1CCN(c2cc(-c3ccc(-c4ccccc4)cc3)ncn2)CC1)c1ccccc1	·	·	-6.4	·	·	·	·
N#CC(CCc1ccc([N+](=O)[O-])cc1)(CCc1ccc([N+](=O)[O-])cc1)C(N)=O	5.3	5.0	51.5*	·	0.4	-9.6	30.9*
Cc1cc(/C=N/NC(N)=S)c(O)c(/C=N/NC(N)=S)c1	31.9	166.4*	+	147.1*	-0.1	-265.9	189.3*
COc1ccc(C(CNC(=O)C(CCSC)NC(=O)c2ccccc2Cl)N2CCCCC2)cc1 (configuration not stated)	1.2	-3.3	-8.4	·	-2.8	-1.6	·
Cc1cccc(NC2=Nc3ccccc3N3C2=Nc2c(c(C)nn2-c2ccccc2)C3c2ccc(O)c(O)c2)c1 (configuration not stated)	3.2	23.6	-12.1	32.0	-0.3	-36.3	·
CCOC(=O)CCC(=O)NCc1ccc2c(c1)cc(C)n2C	1.4	16.3	39.0*	14.1	-1.4	-26.8	-3.8
COc1ccc2[nH]cc(CCNC(=O)CC[C@H]3O[C@@H](n4cc(C)c(=O)[nH]c4=O)C[C@@H]3O)c2c1	-0.2	5.0	13.2*	·	-2.0	-1.8	0.5
Cn1cccc1C1Nc2ccccc2NC2=C1C(=O)CC(C)(C)C2 (configuration not stated)	5.5	6.8	39.4*	0.9	1.8	-17.1	-9.5
Cc1ccc(S(=O)(=O)N(CC(=O)Nc2cccnc2)c2ccccc2C)cc1	-0.1	-1.4	6.6	·	-7.1	-1.1	·
O=C(NC1CCN(c2ncccn2)CC1)c1c(F)cccc1F	-0.8	-7.2	2.6	·	-6.4	-7.4	·
COc1ccc(NC2CCN(C3CC(=O)N(c4ccc(F)c(Cl)c4)C3=O)CC2)cc1 (configuration not stated)	-1.2	3.5	17.1*	5.1	-3.2	-0.1	-2.8
CSc1nc(NCCN(C)C)c2sc3nc(-c4ccco4)c4c(c3c2n1)CCC4	-2.2	9.7	6.9	·	-2.1	1.2	·
COc1ccc(/C=C2\CCc3c2nc2ccccc2c3C(=O)O)cc1OC	6.3	4.0	64.9*	8.4	-3.5	-49.7	13.4
O=C(NCc1ccc(Cl)cc1)C1CCCN(c2cnccn2)C1 (configuration not stated)	1.3	-0.8	-6.7	·	-3.9	-3.2	·
COc1cccc(/C=C(\C#N)c2nc3ccccc3[nH]2)c1OCC(=O)O	-0.3	-1.9	-44.5	·	-3.2	-6.7	·
Cc1ccccc1-n1c(SCc2c(C)noc2C)nnc1-c1cccnc1	3.2	22.4	63.1*	89.1*	-1.0	-42.2	45.0*
CC(NC(=O)COC(=O)C12CC3CC(CC(Br)(C3)C1)C2)c1ccccc1 (configuration not stated)	0.7	-1.2	25.9*	·	4.1	-6.2	-1.1
CCCc1c(C(=O)N/N=C(\C)c2ccc(CC(C)C)cc2)nnn1-c1nonc1N	·	·	3.8	·	·	·	·
SMILES	LANA DNA inh	RTF Ca sens act	eLon inh	EBV gp42 inh	Keap1 Nrf2 FP	Cardiac RTF inh	E coli Lon conf
O=C(COC(=O)c1cccc(-n2cnnn2)c1)c1ccc(F)c(F)c1	·	·	-4.5	·	·	·	·
COc1ccc(OCCN2CCC(C(=O)NC(c3ccc(F)cc3)c3ccc4ccccc4n3)CC2)cc1 (configuration not stated)	·	·	24.4*	·	·	·	-15.6
C[C@@H]1CN([C@@H](C)CO)S(=O)(=O)c2ccc(Br)cc2O[C@H]1CN(C)C(=O)C1CCOCC1	·	·	4.2	·	·	·	·
NS(=O)(=O)c1ccc(NS(=O)(=O)c2ccc(C3CNC(=O)C3)cc2)cc1 (configuration not stated)	-0.1	-3.2	19.1*	·	-3.8	0.5	6.7
CC(C)[C@H](NC(=O)OCc1ccccc1)C(=O)OCC(=O)N1C(C)CCCC1C (some centres not stated)	0.3	0.4	-6.8	·	-7.0	-11.3	·
CC1CC(C)(C)NC(=S)N1CC(=O)N1CCN(Cc2ccccc2)CC1 (configuration not stated)	0.9	1.2	3.4	-6.2	-1.6	-7.6	·
Cc1ccc(C(NC(=O)C2CCN(CCOc3ccccc3)CC2)c2ccccn2)cc1 (configuration not stated)	·	·	15.4*	·	·	·	-2.7
COc1cc(-c2c(C(C)=O)c(C)nc3c2C(=O)c2ccccc2-3)cc(OC)c1OC	-1.0	-5.8	-3.3	·	6.6	1.4	·
CCOc1ccc(CCNC(=O)CSC(=S)N2CCCC2)cc1OCC	0.6	1.6	8.4	·	-2.9	0.1	·
C[C@H](O)[C@@H]1CN2CCc3c([nH]c4ccccc34)[C@@H]2C[C@@H]1N(C)C(=S)NCCc1ccccc1	·	·	197.3*	·	·	·	120.6*
CCOc1c2ccccc2nn1CCO	1.3	4.7	28.7*	·	3.9	6.9	-76.6
Cc1ccc(C)c(S(=O)(=O)C(C#N)c2nc3ccccc3nc2N2CCOCC2)c1 (configuration not stated)	7.1	-1.3	-1.9	-21.5	0.1	-4.0	·
C=C(C)Cn1c2ccc(NC(=S)NCc3ccccc3F)cc2c(=O)n1C	·	·	2.4	·	·	·	·
CCc1ccc(-c2nc(CS(=O)CC(=O)NCc3cccnc3)c(C)o2)cc1 (configuration not stated)	-1.3	2.2	-4.0	-17.3	-5.9	4.3	·
N#Cc1cc2c(nc1SCc1ccccc1)CCC2	0.8	-5.7	-0.2	-17.1	-2.9	-6.7	·
COC1OC2COC(c3ccccc3)OC2C(O)C1NC(C)=O (configuration not stated)	0.9	-1.3	-9.7	·	-5.7	-15.7	·
Clc1ccc(N2O[C@H]3C=C[C@@H]2C3)nc1	·	·	61.0*	·	·	·	128.8*
Oc1ccccc1/C=N/c1c(-c2ccco2)nc2ccccn12	3.0	2.8	30.5*	14.1	2.2	-7.2	2.5
O=C(Nc1cc(C(F)(F)F)ccc1N1CCOCC1)c1cccc(S(=O)(=O)N2CCOCC2)c1	·	·	-8.2	·	·	·	·
CCC1(O)C(=O)OCc2c1cc1n(c2=O)Cc2cc3cc(O)ccc3nc2-1 (configuration not stated)	11.6	27.4	+	·	5.0	-33.7	+
Oc1ccc(NC(=S)N=Nc2c(O)[nH]c3ccccc23)cc1	-1.2	-3.5	18.1*	2.3	-5.2	-0.8	20.9*
CCNc1cccc2c1C(=O)N(C)C2=O	0.3	45.6*	150.8*	160.4*	-0.8	-67.4	164.6*
O=C(CCS(=O)(=O)Cc1ccccc1F)N1CCc2ccccc2C1	-0.2	11.3	17.9*	-7.8	-3.0	-0.5	-17.2
